The text below walks through data of PubChem BioAssay (NCI).

SMILES strings stand for the structures. The panel holds about 83,000 compounds, 20% with a hit somewhere; the sample as a whole holds those more often.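 Results are percent growth after 48 hours of single-concentration exposure. 100 means growth as in untreated cells, lower positive values show inhibition; negative values down to -100 show cell death.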 Calls of active or inactive are those of the source. The calls were made as follows: active = growth percent below 10; inactive = the rest.

One experiment relates to A498 renal. Description: NCI-60 one-dose screen, 48 h (100 = growth as untreated, 0 = no growth, -100 = all killed). The settings on record: 10 µM unless noted.
In the case of `Clc1ccc(-c2noc(/C=C\c3ccccc3)n2)cc1`, the growth was 93.7% (inactive).
Still for that read-out and setting: to `CC(=O)NCNC(C)=O` belongs 113% (inactive).
Still for that read-out and setting: to `CCOC(=O)c1ccc(C(C)(C)C)cc1` belongs 114% (inactive); to `NC(=S)N/N=C/c1ccc(Cl)cc1`, 99.5% (inactive); to `Cc1ccc(NC(=O)c2ccccc2Cl)cc1`, 79.2% (inactive).
Turning to `C=CCC(OC(C)=O)c1ccc(OC)c(OC)c1` (centres undefined), the growth is 110% (inactive).
Same read-out and setting: to `Oc1ccc(N=Cc2ccc(OCc3ccccc3)cc2)cc1` belongs 75.8% (inactive).
Same read-out and setting: the figure for `COc1nc(Nc2cccc(C(F)(F)F)c2)nc(OC)n1` is 85.3% (inactive); for `C=C1SC(=Nc2c(C)cccc2C)N(c2nc(Cl)nc(Cl)n2)C12CCCCC2` it is 113% (inactive).
On to `O=C(CCl)Nc1ccccc1SCc1cc(Cl)cc2c1OCOC2`, for which the growth was 103% (inactive).
On the same count and under the same terms, to `Cc1c(-c2ccc(C3CCCCC3)cc2)nc2ccc(F)cc2c1C(=O)O` belongs 89.7% (inactive); to `C[n+]1cc2cc3c(cc2c2ccccc21)OCO3`, 72.8% (inactive); to `CCCC(=O)CC(=O)c1ccccc1`, 70.4% (inactive).
With `O=C(O)Cc1ccc(Cl)cc1`, the growth is 95.9% (inactive).
On to `CC(C)(CC(=O)O)CC(=O)O`, for which the growth is 93.7% (inactive).
Still for that read-out and setting: the figure for `CCOC(=O)C(C#N)=C1CCN(C)CC1` is 100% (inactive); for `O=C1NC(=O)C(c2ccccc2)O1` (centres undefined) it is 102% (inactive); for `COC1OC(COC(C)=O)C(OC(C)=O)C(OC(C)=O)C1OC(C)=O` (centres undefined) it is 88.8% (inactive).
Consider `C#CCSc1nnnn1-c1ccccc1`, for which the growth was 40% (inactive).

In the next experiment the test system is CCRF-CEM leukemia. The description is as above. Conditions: 10 µM unless noted.
For the compound `O=C(CCl)Oc1ccc([N+](=O)[O-])cc1`, the growth is 95.9% (inactive).
Turning to `Clc1cccc(Cl)c1CSc1nc2ccccc2n2cccc12`, the growth is 100% (inactive).
Same read-out and setting: to `Cc1cccnc1NC1OC(=O)c2ccccc21` (centres undefined) belongs 104% (inactive); to `COc1cc(OC)c(NC(=O)C(Sc2nc(C)cc(C)c2C#N)c2ccccc2)cc1Cl` (centres undefined), 99.4% (inactive).
The same measure, in the same setting: the figure for `COc1ccc(/C=N/NC(=O)COCC(=O)N/N=C/c2ccc(OC)cc2)cc1` is 86.8% (inactive).
Still for that read-out and setting: the figure for `CC(C)c1ccccc1NC(=O)N1CCC(C(C)C)CC1` is 101% (inactive); for `FC(F)(F)c1cc(NC2=NCCN=C(Nc3cc(C(F)(F)F)cc(C(F)(F)F)c3)SS2)cc(C(F)(F)F)c1` it is 28.8% (inactive).
Regarding `CC(CCC#N)(CCC#N)C(=O)c1ccccc1`, the growth is 93.3% (inactive).
The same measure, in the same setting: the figure for `CCCCCCCCNC(=O)C(C)C` is 102% (inactive).
The same measure, in the same setting: to `CCCCCCCCCCCCCCCCCC(=O)NCCNC(=O)CCCCCCCCCCCCCCCCC` belongs 61.9% (inactive); to `C=CCC(OC(C)=O)c1ccc(C(C)C)cc1` (centres undefined), 102% (inactive).
On the same count and under the same terms, to `CC(=O)c1cc(O)ccc1O` belongs 73.7% (inactive); to `CCCNS(=O)(=O)c1ccc(Cl)cc1`, 100% (inactive); to `S=c1nc(-c2ccccn2)c(-c2ccccn2)n[nH]1`, 97.2% (inactive).
Regarding `CCOc1ccc(C(=O)NCC(C)C)cc1`, the growth was 103% (inactive).
The same measure, in the same setting: to `O=C(O)c1cccc(-n2ncc(Cl)c(Cl)c2=O)c1` belongs 98.3% (inactive); to `Cn1/c(=N\N=C\c2ccccc2OCCO)sc2ccccc21`, 93.3% (inactive).
The same measure, in the same setting: to `Clc1ccc(-c2noc(/C=C\c3ccccc3)n2)cc1` belongs 92.3% (inactive).
On the same count and under the same terms, to `CC(=O)Nc1ncc(S(=O)(=O)c2ccc([N+](=O)[O-])cc2)s1` belongs 101% (inactive); to `CC(=O)NCNC(C)=O`, 93.3% (inactive); to `CCOC(=O)c1ccc(C(C)(C)C)cc1`, 113% (inactive).
For the compound `Cc1ccc(NC(=O)c2ccccc2Cl)cc1`, the growth is 85% (inactive).
On to `C=CCC(OC(C)=O)c1ccc(OC)c(OC)c1` (centres undefined), for which the growth is 100% (inactive).
Same read-out and setting: the figure for `Oc1ccc(N=Cc2ccc(OCc3ccccc3)cc2)cc1` is 82.4% (inactive); for `COc1nc(Nc2cccc(C(F)(F)F)c2)nc(OC)n1` it is 95.5% (inactive).
As for `C=C1SC(=Nc2c(C)cccc2C)N(c2nc(Cl)nc(Cl)n2)C12CCCCC2`, the growth was 95.9% (inactive).
The same measure, in the same setting: to `O=C(CCl)Nc1ccccc1SCc1cc(Cl)cc2c1OCOC2` belongs -27.5% (active).
On to `Cc1c(-c2ccc(C3CCCCC3)cc2)nc2ccc(F)cc2c1C(=O)O`, for which the growth is 35.7% (inactive).
Same read-out and setting: the figure for `C[n+]1cc2cc3c(cc2c2ccccc21)OCO3` is 57.5% (inactive); for `CCCC(=O)CC(=O)c1ccccc1` it is 97.5% (inactive); for `O=C(O)Cc1ccc(Cl)cc1` it is 132% (inactive).
The same measure, in the same setting: to `CC(C)(CC(=O)O)CC(=O)O` belongs 105% (inactive); to `CCOC(=O)C(C#N)=C1CCN(C)CC1`, 99.2% (inactive); to `O=C1NC(=O)C(c2ccccc2)O1` (centres undefined), 101% (inactive).
The same measure, in the same setting: the figure for `COC1OC(COC(C)=O)C(OC(C)=O)C(OC(C)=O)C1OC(C)=O` (centres undefined) is 95.9% (inactive); for `C#CCSc1nnnn1-c1ccccc1` it is 83.9% (inactive).

The subject of another experiment is MOLT-4 leukemia. The experiment is described as above. Conditions: 10 µM unless noted.
For `O=C(CCl)Oc1ccc([N+](=O)[O-])cc1`, the growth was 105% (inactive).
`Clc1cccc(Cl)c1CSc1nc2ccccc2n2cccc12`: the growth is 92.9% (inactive).
Still for that read-out and setting: to `Cc1cccnc1NC1OC(=O)c2ccccc21` (centres undefined) belongs 99.3% (inactive); to `COc1cc(OC)c(NC(=O)C(Sc2nc(C)cc(C)c2C#N)c2ccccc2)cc1Cl` (centres undefined), 90.9% (inactive).
Still for that read-out and setting: the figure for `COc1ccc(/C=N/NC(=O)COCC(=O)N/N=C/c2ccc(OC)cc2)cc1` is 98.3% (inactive); for `Nc1ccccc1SC1CC(=O)N(c2ccc(Cl)c(Cl)c2)C1=O` (centres undefined) it is 109% (inactive).
`CC(C)c1ccccc1NC(=O)N1CCC(C(C)C)CC1`: the growth is 90.8% (inactive).
Still for that read-out and setting: to `FC(F)(F)c1cc(NC2=NCCN=C(Nc3cc(C(F)(F)F)cc(C(F)(F)F)c3)SS2)cc(C(F)(F)F)c1` belongs 51.2% (inactive); to `CC(CCC#N)(CCC#N)C(=O)c1ccccc1`, 97.8% (inactive); to `CCCCCCCCNC(=O)C(C)C`, 107% (inactive).
Still for that read-out and setting: the figure for `CCCCCCCCCCCCCCCCCC(=O)NCCNC(=O)CCCCCCCCCCCCCCCCC` is 67.2% (inactive); for `C=CCC(OC(C)=O)c1ccc(C(C)C)cc1` (centres undefined) it is 105% (inactive); for `CC(=O)c1cc(O)ccc1O` it is 92.8% (inactive).
On the same count and under the same terms, to `S=c1nc(-c2ccccn2)c(-c2ccccn2)n[nH]1` belongs 87.7% (inactive); to `CCOc1ccc(C(=O)NCC(C)C)cc1`, 100% (inactive); to `O=C(O)c1cccc(-n2ncc(Cl)c(Cl)c2=O)c1`, 96.5% (inactive).
Consider `Cn1/c(=N\N=C\c2ccccc2OCCO)sc2ccccc21`, for which the growth was 62.7% (inactive).
On the same count and under the same terms, to `Clc1ccc(-c2noc(/C=C\c3ccccc3)n2)cc1` belongs 98.4% (inactive); to `CCOC(=O)c1ccc(C(C)(C)C)cc1`, 87.1% (inactive); to `NC(=S)N/N=C/c1ccc(Cl)cc1`, 88.4% (inactive).
Regarding `Cc1ccc(NC(=O)c2ccccc2Cl)cc1`, the growth was 87.8% (inactive).
In the case of `C=CCC(OC(C)=O)c1ccc(OC)c(OC)c1` (centres undefined), the growth was -29% (active).
With `Oc1ccc(N=Cc2ccc(OCc3ccccc3)cc2)cc1`, the growth was 97.1% (inactive).
Still for that read-out and setting: the figure for `COc1nc(Nc2cccc(C(F)(F)F)c2)nc(OC)n1` is 86.4% (inactive).
As to `C=C1SC(=Nc2c(C)cccc2C)N(c2nc(Cl)nc(Cl)n2)C12CCCCC2`, the growth was 95.5% (inactive).
With `O=C(CCl)Nc1ccccc1SCc1cc(Cl)cc2c1OCOC2`, the growth was 50.7% (inactive).
The same measure, in the same setting: to `Cc1c(-c2ccc(C3CCCCC3)cc2)nc2ccc(F)cc2c1C(=O)O` belongs 15.2% (inactive).
On to `C[n+]1cc2cc3c(cc2c2ccccc21)OCO3`, for which the growth is 12.4% (inactive).
On the same count and under the same terms, the figure for `CCCC(=O)CC(=O)c1ccccc1` is 107% (inactive).
With `O=C(O)Cc1ccc(Cl)cc1`, the growth was 8.9% (active).
`CC(C)(CC(=O)O)CC(=O)O`: the growth was 100% (inactive).
The same measure, in the same setting: to `CCOC(=O)C(C#N)=C1CCN(C)CC1` belongs 58.5% (inactive).
For `O=C1NC(=O)C(c2ccccc2)O1` (centres undefined), the growth is 98.3% (inactive).
On to `COC1OC(COC(C)=O)C(OC(C)=O)C(OC(C)=O)C1OC(C)=O` (centres undefined), for which the growth is 96.3% (inactive).
